Test results: PubChem BioAssay (NCATS)
Records with an inconclusive call do not appear. A call without a number means that no potency is given here. Calls of active or inactive are those of the source. Calls follow the shape of the dose curve; as a rule, active = well fitted inhibition curve with a large enough effect; inconclusive = small, poorly fitted or top-dose-only effect; inactive = flat fitted curve, though single readings scatter.

Each compound was assayed against Luciferin 4-monooxygenase (Photinus pyralis) (UniProt P08659) (assay: Biochemical firefly luciferase enzyme assay for NPC (AID 624030; also: nearly all actives have a fitted effect of over 70% in size)). Settings: purified P. pyralis luciferase, luminescence, 5 min; series mostly up to 58.6 µM.
Chain of Luciferin 4-monooxygenase (Photinus pyralis) (P08659 whole entry, looked up): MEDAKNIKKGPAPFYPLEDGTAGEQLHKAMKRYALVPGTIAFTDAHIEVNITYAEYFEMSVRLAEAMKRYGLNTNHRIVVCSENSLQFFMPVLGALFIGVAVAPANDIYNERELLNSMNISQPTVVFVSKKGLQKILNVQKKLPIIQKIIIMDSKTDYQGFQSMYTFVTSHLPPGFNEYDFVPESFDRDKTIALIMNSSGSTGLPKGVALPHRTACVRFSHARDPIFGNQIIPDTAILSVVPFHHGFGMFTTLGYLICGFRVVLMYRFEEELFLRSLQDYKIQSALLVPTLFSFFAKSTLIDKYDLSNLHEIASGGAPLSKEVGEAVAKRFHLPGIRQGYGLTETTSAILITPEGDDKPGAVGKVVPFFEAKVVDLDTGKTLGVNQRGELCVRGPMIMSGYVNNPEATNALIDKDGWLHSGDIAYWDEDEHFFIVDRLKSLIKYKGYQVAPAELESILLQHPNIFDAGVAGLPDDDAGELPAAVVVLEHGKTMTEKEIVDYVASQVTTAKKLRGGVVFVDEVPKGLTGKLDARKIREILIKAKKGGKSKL
Text: Charcot-Marie-Tooth-Association [CMTA] National Center for Advancing Translational Sciences [NCATS] Charcot-Marie-Tooth (CMT) disease was first characterized by Jean-Martin Charcot and Pierre Marie in France and, independently, by Howard Henry Tooth in England in 1886. CMT is one of the most common inherited neurological diseases, affecting approximately 1 in 2,500 Americans. […] The most prevalent type of CMT is known as CMT1A and caused by a duplication of the PMP22 gene which leads to over-expression of this protein. PMP22 is a glycosylated intrinsic membrane protein accounting for 2-5% of the myelin protein content, and its over-expression results in demyelination and subsequently axonal loss. A pair of cellular transcription-based assays was developed in the S16 rat Schwann cell lines (Hai, M., et al., 2002) stably transfected with orthogonal reporters - firefly luciferase (Fluc) and beta-lactamase (beta-Lac) - whose expression is driven by an intronic regulatory element of the PMP22 gene (Jones, E.A., et al., 2011) to recapitulate endogenous expression of PMP22. A comprehensive library of approved drugs, the NCGC Pharmaceutical Collection (Huang, R., et al., 2011), was screened in the cross-validating platform of the orthogonal reporter assays to identify drug modulators inhibitory towards PMP22 expression. A set of counter-screens was devised to address non-specific activity of the library. An ATP-dependent CellTiter-Glo assay (developed by Promega Corp) was utilized to control cell viability. In addition, biochemical Fluc enzyme assay was performed to assess direct inhibition of the Fluc enzymatic activity. References Hai, M., Muja, N., DeVries, G.H., Quarles, R.H. and Patel, P.I. Comparative analysis of Schwann cell lines as model systems for myelin gene transcription studies. J Neurosci Res, 2002. 69(4): pp 497-508 Huang, R., Southall, N., Wang, Y., Yasgar A., Shinn P., Jadhav, A. , Nguyen, D.-T. and Austin, C.P., The NCGC pharmaceutical collection: a comprehensive resource of clinically approved drugs enabling repurposing and chemical genomics. Sci Transl Med, 2011. 3(80): p. 80ps16.
Compounds were transferred to the plates in 23nl, and one microliter/well luciferase enzyme-buffer solution (10 nM P. pyralis luciferase and 50 mM Tris Acetate final concentrations) was dispensed yielding a final reaction volume of […]. Luciferase luminescence was measured by a ViewLux plate reader within 5 minutes of enzyme-buffer addition. The % activity was determined by normalizing to the average readings of PTC124 (a positive control) relative to DMSO (0% Activity). The concentration-effect curves were then classified based on curve quality (r2), response magnitude and degree of measured activity.
`O=C1[C@H]2CCCC[C@H]2C(=O)N1CCCCN1CCN(c2nsc3ccccc23)CC1` was tested, and the Potency was “inactive”. In the case of `COc1cc(-c2ccc(=O)[nH]n2)ccc1OC(F)F`, the Potency is reported as “inactive”. With `CC(=O)c1ccc2c(c1)N(CCCN1CCC(CCO)CC1)c1ccccc1S2` the Potency was “inactive”. With `COCc1c(C(C)C)nc(C(C)C)c(/C=C/[C@@H](O)C[C@@H](O)CC(=O)O)c1-c1ccc(F)cc1` the Potency was “inactive”. For `c1ccc(-c2ccc(C(c3ccccc3)n3ccnc3)cc2)cc1` (stereo not given), the Potency was “inactive”. `Cc1cc(=O)n(-c2ccccc2)n1C` was tested, and the Potency was “inactive”. In the case of `NC(CS)C(=O)O` (stereo not given), the Potency is reported as “inactive”. `CN(C)CC/C=C1\c2ccccc2Sc2ccc(Cl)cc21` was tested, and the Potency was “inactive”. For `Nc1ccc(C(=O)Nc2ccccc2N)cc1`, the Potency was “inactive”. With `OC(CCN1CCCCC1)(c1ccccc1)c1ccccc1` the Potency was “inactive”. In the case of `CCCCS(=O)(=O)N[C@@H](Cc1ccc(OCCCCC2CCNCC2)cc1)C(=O)O`, the Potency is reported as “inactive”. For `Cc1ccc(Nc2c(F)cccc2Cl)c(CC(=O)O)c1`, the Potency was “inactive”. In the case of `N[C@H](CO)C(=O)O`, the Potency is reported as “inactive”. With `COc1cccc(CCc2ccccc2OCC(CN(C)C)OC(=O)CCC(=O)O)c1` (stereo not given) the Potency was “inactive”. `Nc1ccc(C(=O)O)cc1` was tested, and the Potency was “inactive”. For `COC1=CC(=O)C[C@@H](C)[C@]12Oc1c(Cl)c(OC)cc(OC)c1C2=O`, the Potency was “inactive”. In the case of `CC(C)COC(=O)OCN1C(=O)CN(CCN2CC(=O)N(COC(=O)OCC(C)C)C(=O)C2)CC1=O`, the Potency is reported as “inactive”. `O=C(OCCOCCO)c1ccccc1Nc1cccc(C(F)(F)F)c1` was tested, and the Potency was “inactive”. For `NC(CO)(CO)CO`, the Potency was “inactive”. `CCOC(=O)COc1ccc2c(C)c(CCN(CC)CC)c(=O)oc2c1Cl` was tested, and the Potency was “inactive”. For `CCCCc1nc(Cl)c(CO)n1Cc1ccc(-c2ccccc2-c2nn[nH]n2)cc1`, the Potency was “inactive”. `Cc1cccc(C)c1NC(=O)CN1CCN(CCCC(c2ccc(F)cc2)c2ccc(F)cc2)CC1` was tested, and the Potency was “inactive”. In the case of `CCC(=O)c1c(O)cc(O)cc1O`, the Potency is reported as “inactive”. With `CC1=C(C(=O)OC(C)C)C(c2cccc([N+](=O)[O-])c2)C(C(=O)OC2CN(C(c3ccccc3)c3ccccc3)C2)=C(N)N1` (stereo not given) the Potency was “inactive”. For `Oc1ccc(O)cc1`, the Potency was “inactive”. `CC(O)(P(=O)(O)O)P(=O)(O)O` was tested, and the Potency was “inactive”. `C[N+]1(CCCCC[N+]2(C)CCCC2)CCCC1` was tested, and the Potency was “inactive”. `O=C1CCC(c2ccc(-n3ccnc3)cc2)=NN1` was tested, and the Potency was “inactive”. For `C[C@@H]1CN(CCCn2c3ccccc3c3ccccc32)C[C@H](C)N1`, the Potency was “inactive”. `C[C@H]1[C@H](NC(=O)/C(=N/OC(C)(C)C(=O)O)c2csc(N)n2)C(=O)N1S(=O)(=O)O` (stereo in doubt) was tested, and the Potency was “inactive”. For `COc1cc(OC)cc(OC)c1`, the Potency was “inactive”. In the case of `CC1(C)OC[C@@H](COC(=O)CCc2ccc(OC[C@@H](O)CNCCNC(=O)N3CCOCC3)cc2)O1`, the Potency is reported as “inactive”. `Oc1ccc(Cl)cc1Sc1cc(Cl)ccc1O` was tested, and the Potency was “inactive”. For `C1CCc2nnnn2CC1`, the Potency was “inactive”. With `CCCCC(CC)CN=C(N)NC(N)=NCCCCCCN=C(N)NC(N)=NCC(CC)CCCC` (stereo not given) the Potency was “inactive”. For `CN1CCC[C@@H]1c1cccnc1`, the Potency was “inactive”. `CCCCOc1ccc(C(=O)CCN2CCCCC2)cc1` was tested, and the Potency was “inactive”. In the case of `CCN1CCCC1=O`, the Potency is reported as “inactive”. For `CC(C)(C)CC(C)(C)c1ccc(OCCOCC[N+](C)(C)Cc2ccccc2)cc1`, the Potency was “inactive”. `CC(C)(CO)[C@@H](O)C(=O)NCCCO` was tested, and the Potency was “inactive”.
